For 55 compounds, INHIBITION results are on record in ChEMBL document CHEMBL4513216, “Probing the Open Global Health Chemical Diversity Library for Multistage-Active Starting Points for Next-Generation Antimalarials” (ACS Infect Dis, 2020).

The structures appear in SMILES notation. Hit rate of the full screen: of about 69,000 compounds, about 8,600 (12%) showed an effect of 50% or more. Shown is part of a subset that was picked to be rich in strong results.

This assay deals with Plasmodium berghei. The assay is described as follows: Screen against P. berghei liver stage (PbLuc), transformed with Luciferase, at 10uM. It counts as functional, HepG2. The settings on record: tested at 10 uM.
In the case of `CCOc1ccc(C#N)cc1NCC(=O)NC(=O)NC`, the INHIBITION came to 2.3%. The result for `O=C(c1cnn2c1OCCC2)N1CCC(Cc2ccccc2)CC1` reads 13.6%; that for `Cn1cnc(CNC(=O)c2ccccc2-n2cc(CN)cn2)c1`, -5.71%. Under `C/N=C1/c2cc3cc(OC)ccc3n2CCN1C` stands 15.06%; under `OC1(CNCc2ccc(F)c(C(F)(F)F)c2)CCOC1` (stereo not given), 3.69%; under `COC(=O)c1ccc(N2CCN(C(=O)c3ccc(=O)n(C)c3)CC2)cc1`, 36.9%. As to `CCc1nnc(CN2CC(n3cccn3)C2)o1`, the INHIBITION is listed as -110%. The result for `CCN(CC)S(=O)(=O)N(Cc1cccc(C)c1)Cc1ccccn1` reads 9.63%; that for `CCn1cc2c(n1)C(COCC1CC1)CN(C(=O)c1ccco1)C2` (stereo not given), -78.9%; that for `COc1ccccc1OCC(=O)NS(=O)(=O)c1ccc(F)cc1F`, 63.3%. Under `CN(C)c1nccc(C2CCN(C(=O)CO)CC2)n1` stands -37%; under `Cc1cc(S(=O)(=O)NC(=O)CCc2cccnc2)c(C)s1`, 32%.

Consider `COCc1ncc(CN(Cc2ccncc2)Cc2ccc(C)s2)cn1`, for which the INHIBITION was determined as 61.9%. Regarding `COc1cccc(OC2CN(C(=O)Cn3nc4ccccc4n3)C2)c1`, the INHIBITION came to 28.7%. Consider `CC(=O)N1CCC(C(=O)NCCc2c[nH]c3cc(C)ccc23)CC1`, for which the INHIBITION is recorded as 11.9%. Under `O=C(CCc1nc2cc(Br)cnc2[nH]1)NCCN1CCOCC1` stands -7.28%; under `Cc1nccn1-c1cc(CNC(=O)CCS(=O)(=O)C2CCCC2)ccn1`, 5.9%; under `c1cncc(COCc2cncc3c2CCN(Cc2ccoc2)C3)c1`, 54.8%. The result for `CN1CCCC(c2nc3c([nH]2)CC(C)(C)CNC3=O)C1` (stereo not given) reads -67.3%; that for `Cc1csc(N2CCCN(C(=O)Cc3ccc(C)s3)CC2)n1`, 69.8%; that for `CC1(C)CNC(=O)CN(C(=O)Cc2ccccc2)C1`, -1.99%. Under `CCn1ccnc1CNC1CC(=O)N(CCc2cccc(Cl)c2)C1` (stereo not given) stands -6.39%; under `CN1C[C@H]2CNC[C@@]2(C(=O)N2CCN(c3ncccc3C#N)CC2)C1`, 48.1%; under `O=C(Nc1cc(F)ccc1OCC1CCCO1)NC1CC1` (stereo not given), -12.1%. On to `CNc1nc(CNC(=O)Nc2cccc(C)c2Cl)cs1`, for which the INHIBITION came out at -25.15%. Under `Cc1cnc(C(=O)N2CCOCC2C)cn1` (stereo not given) stands 33.7%; under `CN(C)CC(=O)Nc1ccc(C(=O)N(C)CCc2cn[nH]c2)cc1`, 38.2%; under `Cc1cc(F)ccc1NC(=O)NCC(C)N1CCOCC1` (stereo not given), 39%. Under `CCN(C(=O)C1CCC1)C(c1cccnc1)c1ccc2c(c1)CCO2` (stereo not given) stands 66.2%; under `COc1ccccc1CC(=O)N1CCC(NCc2ccc(C)o2)CC1`, 29.375%; under `O=c1c2ccccc2cnn1Cc1cncn1C1CC1`, 0.33%. As to `COCCc1noc(CN(C)C(=O)c2cccc(N3CCCC3=O)c2)n1`, the INHIBITION is 13.9%.

As for `Cc1cnccc1N1CCN(C(=O)CCCN2CCCCC2)CC1`, the INHIBITION is given as 21.7%.

Turning to `Cc1cc(C(=O)N(CC(C)C)CC(O)c2ccc(F)cc2)[nH]n1` (stereo not given), the INHIBITION is -36.4%. Under `CC(C)N(CCS(C)(=O)=O)Cc1csc(Cc2ccc(Cl)cc2)n1` stands 35%; under `COc1ccccc1OCCNC(=O)N1CCC(n2cncn2)CC1`, 3.15%. The result for `CC(=O)N(C)c1nc(CN2CCN(c3nccs3)CC2)cs1` reads 38.3%; that for `Cc1cnc(NC2CCc3c(ccc(=O)n3C)C2)nc1` (stereo not given), -14.3%; that for `Cc1cc(NCc2cc(C)oc2C(F)(F)F)n2nc(C)cc2n1`, 79.2%.

Consider `Cc1n[nH]c(C)c1CCc1nc(C2CC2)n[nH]1`, for which the INHIBITION was found to be 50.7%.

For `CCn1c(C)cc(C(=O)N2CCC(NC(=O)c3cc(C)no3)CC2)c1C`, the INHIBITION stood at -7.36%. Under `Cn1cnnc1SCC(=O)NC1CC(=O)N(CCc2ccccc2)C1` (stereo not given) stands -6.18%; under `Cc1ccc(OCC2CCCN(C(=O)c3csc(CN(C)C)n3)C2)cc1` (stereo not given), 31%.

In the case of `O=C(c1cocn1)N1CCC[C@]2(C[C@@H](OCC3CC3)CO2)C1`, the INHIBITION was -2.72%.

Turning to `O=C(CC1CCC2(CC1)CCN(Cc1nccs1)CC2)N1CC=CC1`, the INHIBITION is 35.2%. Under `O=C1CC2(CCCCN2C(=O)c2ccncc2)CN1CC1CC1` (stereo not given) stands 23.5%; under `CCOCCN1CCN(Cc2nc(CC(C)C)no2)CC1`, 53.575%; under `Cc1cc(NC(C)c2csc(C)n2)n2nc(C)c(C)c2n1` (stereo not given), 25.4%.

For `CN1Cc2ccccc2CC2(CCN(C(=O)[C@H]3CCCO3)CC2)C1=O`, the INHIBITION was determined as 59.3%. Under `O=C(C[C@@H]1COC[C@H]2CN(C3CCCC3)C[C@@H]12)NCc1cccnc1` stands 20.6%; under `COC(CNC(=O)C1CC1)c1ccc(C)s1` (stereo not given), 20.4%. As to `Cc1ccc(C)c(CC(=O)NC2CCS(=O)(=O)CC2)c1`, the INHIBITION turned out to be 41.5%. Consider `Cc1ccsc1C(=O)N1CCCn2nnc(Cn3cccn3)c2C1`, for which the INHIBITION is given as 60.3%. For the compound `NC(=O)CN1CCC(OCc2ccc(Cl)c(Cl)c2)CC1`, the INHIBITION worked out at 33.1%. The result for `CCCN1CCC(NC(=O)c2ccc(F)cc2I)CC1` reads 46.8%.
